Rows were chosen to be rich in hits. Some 8.7% of all compounds tested hit in one or more screens of this group.
TNAP act DEA = human TNAP enzyme activators, primary screen, biochemical, luminescent, intermediate phosphate acceptor level. Alkaline phosphatase, tissue-nonspecific isozyme (Homo sapiens), P05186. purified TNAP, CDP-star luminescence, 100 mM DEA, 30 min; active compounds read high; scale: 0 levamisole-inhibited, 1 vehicle-only enzyme. activation factor at 20 µM. 64,000 tested, under 10 active;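 active = activation factor of at least 2 at 20 µM, relative to controls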
Smad3 FoxH1 inh = Smad3/FoxH1 peptide binding inhibitors, primary screen, biochemical, TR-FRET | TR-FRET Smad3/Dy647-FoxH1 peptide binding, europium anti-His | inhibition, % at 25 µM | actives 0.29% (n = 88,000);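 active = compounds that reduce the energy-transfer binding signal between the protein and its labelled peptide by more than half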;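 also: 0% = Smad3 plus labelled peptide maximal FRET and 100% = peptide-only background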
hDAT+cocaine = changed hDAT dopamine uptake under cocaine IC80, either direction, primary screen, cocaine antagonist project, cell-based, LLC-PK1 hDAT, [14C]-dopamine uptake, MLSMR; Sodium-dependent dopamine transporter (Homo sapiens), Q01959; LLC-PK1 hDAT cells, [14C]-dopamine uptake with cocaine IC80; actives deviate in either direction; B-score at 10 µM; actives 1.3% (n = 110,000);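 active = Z score or B-score, a plate-position-corrected score, falls beyond the plate's 99.7% confidence bounds, in either direction; inactive = both scores lie inside the 99.7% bounds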;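 also: scored against the spread of the other compound wells on the same plate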
PostGolgi yeast = phenotypic screen on post-Golgi transport, primary screen; AID 739, 2007; inhibition, % at 10 µM; post-Golgi transport phenotypic cell assay; actives 0.9% (n = 98,000);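 also: yeast cells grown in 1536-well plates; yeast grown about 18 h at 30C before absorbance read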
Cav3 T inh = Cav3.2 calcium influx blockers – cell-based, Fluo-4 calcium fluorescence, FDSS, MLSMR library, primary screen | Cav3.2-expressing cells; active compounds read low | B-score at 10 µM | actives 4% (n = 100,000);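 active = single-dose well whose peak fluorescence ratio is a statistical outlier from its plate by either plate-standardised score or position-corrected B-score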
PostGolgi ctrl = growth inhibition of yeast control strain, primary screen, counter-screen for post-Golgi transport modulator project; efflux-deficient yeast background strain, growth absorbance A615, 16 h; inhibition, % at 10 µM; actives 5% (n = 98,000); AID 738, 2007
Numbers without * were called inactive. Rule as the data show it, unless noted: active = inhibition above about 30%; inactive = the rest.

`O=C1CCCC2=C1C(c1ccco1)Nc1ccc(C(=O)c3ccccc3)cc1N2` (stereo not given) gave TNAP act DEA 0.9, Smad3 FoxH1 inh 6.3, hDAT+cocaine 3.75*, PostGolgi yeast -4.7, Cav3 T inh -3.56* and PostGolgi ctrl 4.4.
Screening O=S1(=O)CCN2C(=N1)Sc1c2ccc2c1CCCC2 returned TNAP act DEA 0.9, Smad3 FoxH1 inh 9.1, hDAT+cocaine -0.421, PostGolgi yeast -0.2, Cav3 T inh 0.385 and PostGolgi ctrl 14.2.
Screening C/C(=N\NC(=O)c1cccc(Cl)c1)c1cccc(NC(=O)c2ccco2)c1 returned hDAT+cocaine 1.78, PostGolgi yeast 9.9, Cav3 T inh -5.49* and PostGolgi ctrl -7.1.
For CC(=O)N1CCC(N(C(=O)Nc2ccc(C)c(C)c2)C2CCCC2)CC1 the results were TNAP act DEA 0.9, Smad3 FoxH1 inh 12.8, hDAT+cocaine 0.0142, PostGolgi yeast 2.6, Cav3 T inh 0.0649 and PostGolgi ctrl 6.8.
`Cc1cc(C(=O)CSc2nnc(N)s2)c(C)n1CCc1ccc(Cl)cc1` gave TNAP act DEA 0.9, Smad3 FoxH1 inh 9.9, hDAT+cocaine 0.273, PostGolgi yeast 3.0, Cav3 T inh -4.93* and PostGolgi ctrl 40.7*.
Screening COc1cccc(-n2cnc3scc(-c4cccs4)c3c2=O)c1 returned TNAP act DEA 1, Smad3 FoxH1 inh 13.7, hDAT+cocaine 1.16, PostGolgi yeast -3.1 and PostGolgi ctrl 0.7.
For O=C(CCCSc1nc2ccccc2[nH]1)N1CCN(c2ccc([N+](=O)[O-])cc2)CC1 the results were hDAT+cocaine 2.2, PostGolgi yeast -3.8, Cav3 T inh -3.07 and PostGolgi ctrl 31.9*.
`CCC(=O)c1ccc(N2CCN(C(=O)c3ccc(Br)cc3)CC2)c(F)c1` gave TNAP act DEA 1, Smad3 FoxH1 inh 0.0, hDAT+cocaine 0.229, PostGolgi yeast 61.5*, Cav3 T inh 0.716 and PostGolgi ctrl 24.8.
Screening C=C(CC(=O)O)C(=O)O (tested in a mixture with another compound) returned Smad3 FoxH1 inh 86.6*.
`Cc1cc(C)nc(Nc2nc(C)c3cc4c(cc3n2)OCO4)n1` gave TNAP act DEA 0.9, Smad3 FoxH1 inh 3.4, hDAT+cocaine 0.207, PostGolgi yeast -2.2, Cav3 T inh 0.0161 and PostGolgi ctrl 36.0*.
`O=C1C2C3C=CC(C3)C2C(=O)N1CN(Cc1ccccc1)CN1C(=O)C2C3C=CC(C3)C2C1=O` (stereo not given) gave TNAP act DEA 1, Smad3 FoxH1 inh 0.2, hDAT+cocaine -1.93, PostGolgi yeast -9.5, Cav3 T inh 0.404 and PostGolgi ctrl 36.6*.
For O=C1CCCN1CN(C(=O)c1ccc2c(c1)OCO2)c1ccc(F)cc1 the results were TNAP act DEA 1, Smad3 FoxH1 inh 0.2, hDAT+cocaine -0.345, PostGolgi yeast -1.2, Cav3 T inh 0.492 and PostGolgi ctrl 0.5.
Screening CC(C)NC(=O)c1ccc2c(=O)n(C3CCCC3)c(=S)[nH]c2c1 returned TNAP act DEA 0.9, Smad3 FoxH1 inh 3.7, hDAT+cocaine -0.0138, PostGolgi yeast 3.0, Cav3 T inh -0.487 and PostGolgi ctrl -5.1.
For CC1CC(C)(C)N(C(=O)CN2C(=O)c3ccccc3C2=O)c2ccccc21 (stereo not given) the results were Smad3 FoxH1 inh -5.9, hDAT+cocaine 0.423 and Cav3 T inh 4.5*.
`COc1ccc(C(c2c[nH]c3ccccc23)c2c[nH]c3ccccc23)cc1O` gave Smad3 FoxH1 inh -4.3, hDAT+cocaine 0.753, PostGolgi yeast -2.0, Cav3 T inh -0.0477 and PostGolgi ctrl 54.4*.
`Cc1cc(C)cc(Nc2ncc3c(n2)CCCC3=O)c1` gave TNAP act DEA 1, Smad3 FoxH1 inh 9.0, hDAT+cocaine -0.518, PostGolgi yeast 9.3, Cav3 T inh 0.702 and PostGolgi ctrl 33.4*.
For CCCN(CCC)CCNC(=O)C(NS(=O)(=O)c1ccc2c(c1)CCC(=O)N2)c1ccccc1 (stereo not given) the results were TNAP act DEA 0.9, Smad3 FoxH1 inh -2.7, hDAT+cocaine -2.03, PostGolgi yeast -15.5, Cav3 T inh 0.859 and PostGolgi ctrl 31.3*.
c1ccc(OCCOc2ncnc3sccc23)cc1 was read as TNAP act DEA 0.9, Smad3 FoxH1 inh -4.4, hDAT+cocaine -1.19, PostGolgi yeast -8.7, Cav3 T inh 0.754 and PostGolgi ctrl 9.9.
For CC(C)(N)C(=O)N[C@@H]1C(=O)N2[C@H]1SC(C)(C)[C@H]2C(=O)O the results were Smad3 FoxH1 inh 4.0.
CCn1c(=O)cc(OCC(=O)N(C)C2CCCCC2)c2ccccc21 was read as TNAP act DEA 1.1, Smad3 FoxH1 inh -0.8, hDAT+cocaine 2.42*, PostGolgi yeast 0.0, Cav3 T inh 0.482 and PostGolgi ctrl 6.0.
For Cn1cccc1C(=O)Nc1nc(-c2ccccn2)cs1 the results were Smad3 FoxH1 inh -1.2, hDAT+cocaine 0.856, PostGolgi yeast 1.4 and PostGolgi ctrl 6.2.
Screening CCN(CC)C(=O)CSc1nc2c(sc(=S)n2Cc2ccco2)c(=O)n1-c1ccccc1 returned Smad3 FoxH1 inh 6.2, hDAT+cocaine 0.605, PostGolgi yeast 6.9, Cav3 T inh -2.7 and PostGolgi ctrl 11.1.
`O=C1OCc2cc(NS(=O)(=O)c3cccs3)ccc21` gave TNAP act DEA 0.9, Smad3 FoxH1 inh 0.5, hDAT+cocaine -1.27, PostGolgi yeast -0.2, Cav3 T inh 0.299 and PostGolgi ctrl 4.3.
O=C1CC(C(=O)Nc2ccccc2)C2(CCCCC2)O1 (stereo not given) was read as Smad3 FoxH1 inh 17.9, hDAT+cocaine -0.497, PostGolgi yeast -1.8, Cav3 T inh -0.00655 and PostGolgi ctrl 1.8.
For CCCCCCCC(=O)NN1CCOCC1 the results were hDAT+cocaine 1.78, PostGolgi yeast -6.6, Cav3 T inh -0.626 and PostGolgi ctrl 5.9.
Screening CC1CCCC(C)N1c1nnc(NC(=O)c2cc(-c3ccc(Br)cc3)on2)s1 (stereo not given) returned PostGolgi yeast 4.2 and PostGolgi ctrl 30.9*.
Screening CN1CCC23c4ccccc4NC1C21CCN(C)C3Nc2ccccc21 returned hDAT+cocaine -1.35 and Cav3 T inh 0.0944.
Cc1onc(-c2ccccc2)c1C(=O)Nc1ccccc1N1CCOCC1 was read as TNAP act DEA 1, Smad3 FoxH1 inh -9.6, hDAT+cocaine 0.574, PostGolgi yeast 4.5, Cav3 T inh -1.56 and PostGolgi ctrl 14.9.
Screening Nc1ccc(S(=O)(=O)c2ccc(NC(=O)c3cccnc3)cc2)cc1 returned Smad3 FoxH1 inh 56.7*.
